Test results: the supplement of paper PMC11219838

test system: Caenorhabditis elegans L1 (N2); assay: survival and reproduction score of C. elegans L1 (0: 0-10 living worms, 1: 11-20, 2: 21-50, 3: >50, 4: overgrown) (score 0-4); higher = more worms, less nematicidal, active = 1 or less; extreme values may be limits of the assay; conditions: 60 µM; 6 days; temperature: 20 °C
How it was run: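 Worm survival and reproduction were recorded as an ordinal score of living worms per well, read under a dissection microscope. Each 96-well well held about 20 synchronized C. elegans N2 L1s with E. coli HB101 in liquid NGM and compound at 60 µM final (0.6% v/v DMSO), sealed and shaken at 200 rpm, 20 °C, for 6 days. Scores ranged from 0 (0–10 worms) to 4 (overgrown, starved) and were the mean of two biological replicates.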

Row | SMILES | survival and reproduction score
1 | N#Cc1ccccc1CSc1nnc(-c2ccncc2)o1 | 4 (inactive)
2 | COc1ccc(Cl)cc1NC(=O)CSc1nnc(-c2ccc(C)cc2)o1 | 4 (inactive)
3 | COc1ccccc1-c1nnc(SCc2ccccc2C#N)o1 | 4 (inactive)
4 | O=C(CSc1nnc(-c2ccc(Br)cc2)o1)Nc1cccc2ccccc12 | 4 (inactive)
5 | CCc1ccc(C(=O)Nc2ccccc2-c2nc(-c3ccncc3)no2)cc1 | 4 (inactive)
6 | Cc1ccc(CSc2nnc(-c3cccc(Br)c3)o2)c(C)c1 | 4 (inactive)
7 | Cc1cccc(-c2noc(-c3ccc(Cl)cc3)n2)c1 | 4 (inactive)
8 | CCOC(=O)c1ccc(OCc2nc(-c3cccs3)no2)cc1 | 4 (inactive)
9 | CCOc1cc(-c2nc(-c3cc4ccccc4nc3OC)no2)cc(OCC)c1OCC | 4 (inactive)
10 | O=C(CSc1nnc(-c2ccncc2)o1)Nc1ccc(Cl)cc1Cl | 4 (inactive)
11 | COc1ccc(-c2noc(-c3ccc(C)c(C)c3)n2)cc1 | 2 (inactive)
12 | O=C(Nc1ccc(-c2noc(COc3ccccc3)n2)cc1)c1ccc(F)cc1 | 1 (active)
13 | CCOc1cc(-c2nc(-c3ccc(C)nc3OC)no2)cc(OCC)c1OCC | 4 (inactive)
14 | COc1ccc(CC(=O)Nc2ccc(-c3noc(-c4ccccc4Br)n3)cc2)cc1 | 4 (inactive)
15 | Fc1ccc(OCc2nc(-c3ccccc3)no2)cc1 | 3.5 (inactive)
16 | O=C(CSc1nnc(-c2ccco2)o1)Nc1cc(Cl)ccc1Cl | 4 (inactive)
17 | CCCc1nnc(SCc2nnc(-c3ccccc3)o2)o1 | 4 (inactive)
18 | COc1ccc(-c2noc(COc3ccc(Br)cc3)n2)cc1 | 2 (inactive)
